Assay results as given in PubChem BioAssay.
Activity calls are given as the source filed them. Unless noted, how the calls were made is not given here.

What was measured:
[1] = system: Wnt5a (protein binding on small-molecule microarray); assay: small molecules binding Wnt5a protein – biophysical, small-molecule microarray, 635/667 nm fluorescence, primary screen (AID 1142); conditions: 635 nm fluorescence, higher = more signal;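 further: fluorescence read at 667 nm with signal to noise per printed feature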
[2] = ATP-based viability of Huh7 replicon cells – cell-based, CellTiter-Glo luminescence, basal, 48 h, cytotoxicity control for HCV replication inhibitor project, primary screen (AID 1143); conditions: higher = more signal, called active from +8 up or from −8 down;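 further: Huh7 hepatoma cells carrying a hepatitis C replication reporter with no stimulus; test concentration not given here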
[3] = Pseudomonas biofilm growth suppression – PAO1 strain, BacTiter-Glo luminescence, LB-PBS, primary screen (AID 1144); conditions: P. aeruginosa PAO1 biofilm, 12 h, higher = more signal
[4] = basal CRE-LacZ reporter activity in PC12 – cell-based, unstimulated, primary screen (AID 1145); conditions: no forskolin, luminescence, 4.5 h, higher = more signal, called active from +8 up or from −8 down
[5] = forskolin-driven CRE-LacZ activity in PC12 – cell-based, CRE-LacZ reporter, forskolin-stimulated, primary screen (AID 1146); conditions: luminescence, 4.5 h, higher = more signal, called active from +8 up or from −8 down;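 further: PC12 cells with 6xCRE LacZ reporter stimulated by forskolin 10 µM; beta-galactosidase reporter signal reflecting CREB driven transcription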
[6] = target: Streptavidin (Streptomyces avidinii) (UniProt P22629); assay: compounds binding control protein streptavidin – biophysical, small-molecule microarray, 635/667 nm fluorescence, artefact control for SMM compound annotation, primary screen (AID 1147); conditions: higher = more signal;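 further: signal reflects streptavidin binding to arrayed compounds as a control protein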
Chain of Streptavidin (Streptomyces avidinii) (P22629 whole entry, looked up): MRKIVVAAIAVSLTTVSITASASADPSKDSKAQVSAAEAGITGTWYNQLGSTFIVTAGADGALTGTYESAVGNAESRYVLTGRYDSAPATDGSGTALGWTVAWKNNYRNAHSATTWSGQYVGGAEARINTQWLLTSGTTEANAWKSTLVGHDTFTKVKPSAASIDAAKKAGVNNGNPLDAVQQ

[7] = probe aInhba binding on compound microarray – biochemical, small-molecule microarray, 635/667 nm fluorescence, primary screen (AID 1148); conditions: higher = more signal;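 further: score merges 667nm spot fluorescence with signal-to-noise for antibody binding to printed compounds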
[8] = target: Torsin-1A (Homo sapiens) (UniProt O14656); assay: TOR1A wild-type binding on microarray – cell lysate, small-molecule microarray, lysate, 635/667 nm, primary screen (AID 1149); conditions: COS7 hTOR1A-WT lysate, 635 nm fluorescence, higher = more signal
Chain of Torsin-1A (Homo sapiens) (O14656 whole entry, looked up): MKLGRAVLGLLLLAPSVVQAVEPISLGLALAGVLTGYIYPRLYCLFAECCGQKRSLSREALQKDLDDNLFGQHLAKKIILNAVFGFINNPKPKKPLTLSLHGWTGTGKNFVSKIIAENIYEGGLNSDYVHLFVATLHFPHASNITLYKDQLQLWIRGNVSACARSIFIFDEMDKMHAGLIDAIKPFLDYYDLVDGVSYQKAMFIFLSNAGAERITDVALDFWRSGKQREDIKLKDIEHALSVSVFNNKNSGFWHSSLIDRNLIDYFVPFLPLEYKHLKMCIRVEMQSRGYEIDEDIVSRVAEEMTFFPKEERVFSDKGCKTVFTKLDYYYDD

[9] = target: Torsin-1A (Homo sapiens) (UniProt O14656); assay: torsin A mutant lysate binding on microarrays – cell lysate, small-molecule microarray, COS7 lysate, 635/667 nm fluorescence, primary screen (AID 1150); conditions: COS7 hTOR1A mutant lysate, 635 nm fluorescence, higher = more signal;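 further: score pools 667 nm emission and signal to noise measuring lysate protein binding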
[10] = system: Sonic hedgehog protein (Shh); assay: Sonic hedgehog microarray binding compounds – biochemical, small-molecule microarray, 635/667 nm fluorescence, primary screen (AID 1151); conditions: 635 nm fluorescence, higher = more signal;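 further: Shh protein binding to compounds spotted on small-molecule microarray slides; score combines spot fluorescence intensity with signal-to-noise across triplicate slides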

| Compound | composite z-score [1] | z-score [2] | z-score [3] | z-score [4] | z-score [5] | composite z-score [6] | composite z-score [7] | composite z-score [8] | composite z-score [9] | composite z-score [10] |
| --- | --- | --- | --- | --- | --- | --- | --- | --- | --- | --- |
| COCCOC(=O)N1C(=O)[C@@]2(c3cc(C#CC4(O)CCCCCC4)ccc31)[C@H](C(=O)N1CCc3cc(OC)c(OC)cc3C1)[C@H]1C(=O)O[C@H](c3ccccc3)[C@H](c3ccccc3)N1[C@@H]2c1ccc(OCCO)cc1 | 0.536 | -1.38 (inactive) | -0.555 (inactive) | -0.465 (inactive) | 0.581 (inactive) | 1.04 | -0.0736 | 0.71 | 0.362 | 1.58 |
| CCOC(=O)C[C@H]1[C@H](OC(=O)c2cc3ccccc3oc2=O)[C@@H](NC(=O)c2ccccc2)c2cc(OCCCO)ccc2N1C(=O)c1ccccc1 | 0.315 | -2.83 (inactive) | 0.311 (inactive) | 3.75 (inactive) | -0.0599 (inactive) | 0.289 | -0.113 | 0.575 | 0.347 | 0.696 |
| CC(=O)N1CC2(CC2)CC1c1ccccc1 (stereo not given) | 0.898 | -0.283 (inactive) | 0.108 (inactive) | 0.397 (inactive) | -0.366 (inactive) | 0.547 | 0.507 | 0.192 | 0.421 | -0.515 |
| COC(=O)C1(CC(C)C)C=C2C(=C(c3ccccc3)C(=O)C2C)CN1 (stereo not given) | 0.894 | -0.207 (inactive) | 0.279 (inactive) | 0.966 (inactive) | 1.64 (inactive) | 0.246 | 0.613 | -0.0212 | 1.3 | 1.75 |
| C=CC[C@H](OC(=O)Nc1ccc(SC)cc1)c1ccc(O)c2ccccc12 | 0.336 | -6.78 (inactive) | -0.921 (inactive) | 4.1 (inactive) | 3.2 (inactive) | 1.61 | -0.101 | 0.557 | 0.465 | 1.76 |
| CCCC#C[Si](O[C@H](CC)c1cn([C@H](C)c2ccccc2)nn1)(C(C)C)C(C)C | 0.0759 | -0.746 (inactive) | -0.616 (inactive) | -0.621 (inactive) | -0.929 (inactive) | -0.121 | 0.143 | 0.575 | 0.95 | 0.275 |
| O=C1O[C@H](c2ccccc2)[C@H](c2ccccc2)N2[C@H]1[C@@H](C(=O)O)[C@]1(C(=O)Nc3ccc(C#CCCO)cc31)[C@H]2c1ccccc1OCCO | 0.248 | -0.873 (inactive) | -0.352 (inactive) | -0.195 (inactive) | 1.04 (inactive) | -0.18 | -0.0986 | -0.658 | -0.199 | 0.824 |
| O=C(O)[C@@H]1C[C@@H]2C(=O)N3CCC[C@H]3C(=O)N2[C@@H]1c1ccc(O)cc1 | 0.357 | -2.79 (inactive) | 0.235 (inactive) | 0.0205 (inactive) | -1.18 (inactive) | 0.262 | 0.0586 | 0.746 | 0.643 | 1.61 |
| CC(C)N1C(=O)c2ccccc2[C@@H](C(=O)NCCN2CCOCC2)[C@@H]1c1ccc(CO)cc1 | -1.15 | 0.179 (inactive) | -0.0165 (inactive) | 0.324 (inactive) | -0.107 (inactive) | -1.14 | -0.238 | -3.17 | -1.46 | -1.49 |
| CO[C@H]1O[C@H](CO)[C@@H](OC(=O)Nc2ccc3c(c2)OCO3)[C@H](OC(=O)Nc2ccc3c(c2)OCO3)[C@@H]1OC(=O)Nc1ccc2c(c1)OCO2 | 0.523 | -2.3 (inactive) | 0.506 (inactive) | 0.643 (inactive) | -1.48 (inactive) | 1.11 | -0.0087 | 0.967 | 1.05 | 0.164 |
